Assay outcomes as filed in PubChem BioAssay.
HTR5A ag: HTR5A agonists in luminescence cell assay, primary screen, counter-screen for OPRM1-OPRD1 heterodimer agonist project, full-deck HTS; 340,000 tested, 0.61% active; activation, % at 9.3 µM; 5-hydroxytryptamine receptor 5A (Homo sapiens), P47898; cell-based; in the data active = activation mostly above about 9.5%, no sharp cut-off; inactive = mostly below about 7.6%
Target sequence (P47898 whole entry, looked up): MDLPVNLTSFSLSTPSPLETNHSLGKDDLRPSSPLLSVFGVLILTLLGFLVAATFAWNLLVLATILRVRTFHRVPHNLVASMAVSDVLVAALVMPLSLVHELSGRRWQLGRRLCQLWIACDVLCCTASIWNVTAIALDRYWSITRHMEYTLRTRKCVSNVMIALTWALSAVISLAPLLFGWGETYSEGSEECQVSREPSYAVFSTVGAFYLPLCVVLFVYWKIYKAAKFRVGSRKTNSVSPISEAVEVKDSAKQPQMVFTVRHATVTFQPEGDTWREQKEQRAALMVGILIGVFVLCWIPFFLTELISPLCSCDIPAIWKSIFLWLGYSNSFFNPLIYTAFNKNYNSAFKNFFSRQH
HTR5A inv ctr: HTR5A inverse agonists in luminescence cell assay, primary screen, counter-screen for OPRM1-OPRD1 heterodimer inverse agonist project, full-deck HTS. inhibition, % at 9.3 µM. 340,000 tested, 0.083% active. AID 504634, 2011. HTR5A cell line, inverse agonism; in the data active = inhibition mostly above about 23%, no sharp cut-off; inactive = mostly below about 18%
MOR-DOR ag: agonists of OPRM1-OPRD1 heterodimerization, primary screen, cell-based, luminescence. Mu-type opioid receptor (Homo sapiens) + Delta-type opioid receptor (Homo sapiens), …. cells. activation, % at 9.3 µM. 340,000 tested, 0.3% active; in the data active = activation above about 18%
MOR-DOR inv ag: inverse agonists of MOR-DOR heterodimerization, primary screen, cell-based, luminescence | Mu-type opioid receptor (Homo sapiens) + Delta-type opioid receptor (Homo sapiens), … | cell-based MOR-DOR heterodimer luminescence, inverse agonism | inhibition, % at 9.3 µM | 340,000 tested, 0.21% active; in the data active = inhibition above about 22%, passing the limit was not always enough
Numbers stand for hits; n = inactive. An excerpt weighted towards active compounds, which were near 1.1% of everything screened.

SMILES	HTR5A ag	HTR5A inv ctr	MOR-DOR ag	MOR-DOR inv ag
Cn1ncc2c(O/N=C(\N)c3ccc(C(F)(F)F)cc3)ncnc21	48	n	39	n
CCCN(CCC)C1=CC(=[N+]2CCCC2)CC(C)(C)C1	n	n	n	n
Oc1ccc2ccccc2c1-c1sc(Nc2ccccc2)n[n+]1-c1ccc(F)cc1	n	n	n	n
O=C(NCCOc1cccnc1)C1CCC(=O)N(Cc2ccccc2F)C1 (centres undefined)	n	n	n	n
COc1ccc(Oc2ncc(CN3CCN(c4ccccc4)CC3)s2)cc1	10.5	n	n	n
COCCn1c(N)c(C(=O)NS(=O)(=O)c2ccc(C)cc2)c(=O)[nH]c1=O	11	n	n	n
CCOC(=O)C1=C(O)/C(=C/c2ccc(-c3ccccc3C(=O)O)o2)SC1=Nc1ccc(C)cc1	13	n	n	n
O=C(NC1CCCCC1)c1ccc([N+](=O)[O-])o1	n	n	n	n
Clc1ccc(CN2CCc3c([nH]c4ccccc34)C2)cc1Cl	14	n	n	n
COc1ccc(C(=O)CC(=O)c2ccc(C(C)(C)C)cc2)cc1	n	n	n	n
CCCCNc1c(-c2ccc(OC)c(Sc3ccc(OC)cc3)c2)nc2ccccn12	11	n	n	n
O=[N+]([O-])c1c(Nc2ccccc2O)cc(Cl)c2nonc12	n	n	n	29
Cc1ccc(-c2nn(-c3ccccc3)cc2CO)cc1	n	n	n	n
CN(CC(=O)N(CCO)Cc1ccccc1)S(=O)(=O)c1ccc2c(c1)c(=O)n(C)c(=O)n2C	n	n	n	n
Cn1cc(/C=N/NC(=O)c2ccccc2O)c2ccccc21	10.4	n	n	n
COc1cc(-c2n[nH]c(=S)n2-c2ccc(Br)cc2)cc(OC)c1OC	n	n	n	n
O=C(NCCc1ccncc1)Nc1ccccc1	13	n	n	n
COc1ccc2c(c1)[nH]c1c(=O)n(N)cnc12	n	n	n	n
CCOC(=O)C1=C(C)N(C)C(=S)NC1c1cccc(Cl)c1Cl (centres undefined)	10.2	n	n	n
Cc1ccc(CN2CC(C(=O)N3CCN(c4ccccc4O)CC3)CC2=O)cc1 (centres undefined)	n	n	n	n
CCNC(=O)NC(=O)CSc1ccc(S(=O)(=O)N2CCCCC2)cn1	n	n	n	n
Cc1cc(C)c(O)c(CN(C)Cc2cc(Cl)cc(Cl)c2O)c1	13	n	n	n
CCCn1c(SC(C(=O)Nc2cccc(OC)c2)c2ccccc2)nc2ccccc2c1=O (centres undefined)	13	n	n	n
CCOC(=O)c1nnn(-c2nonc2N)c1COc1ccc(F)cc1	n	n	n	n
Cc1nn(-c2ccccc2)c(Cl)c1C(=O)NCC(C)C	n	n	n	n
SMILES	HTR5A ag	HTR5A inv ctr	MOR-DOR ag	MOR-DOR inv ag
CCCOc1ccc(-c2c(C(=O)N/N=C/c3ccc(C)o3)nnn2-c2nonc2N)cc1	9.8	n	19	n
CN1CCN(c2ccc(NC(=O)c3ccc(Br)o3)cc2)CC1	n	n	n	n
COc1ccc(NC(=O)CSc2n[nH]c(-c3ccccn3)n2)cc1	n	n	n	n
Cc1cc(C)n(CCC(=O)N2CCN(S(=O)(=O)c3ccccc3)CC2)n1	n	n	n	n
CC1CCN(Cc2nnnn2-c2cccc([N+](=O)[O-])c2)CC1	n	n	n	n
N#Cc1ccccc1OCC(=O)Nc1c(C(=O)C2CC2)oc2ccccc12	14	n	n	n
CCn1c(=O)c([N+](=O)[O-])c(NCCN(C)C)c2ccccc21	n	n	n	n
Cc1ccccc1C(=O)O/N=C(\N)c1ccc([N+](=O)[O-])cc1	9.3	n	n	n
COc1ccc2c(c1)Sc1ccccc1N2CCN(C)C	n	n	19	n
COC(=O)C(CC(=O)c1ccc(Cl)cc1)c1ccccc1 (centres undefined)	n	n	n	n
CC1=NNC(=O)/C1=C\c1cn(-c2ccccc2)nc1-c1ccc(F)cc1	17	n	n	n
COc1ccc(N2CCN(C(=O)c3ccccc3NC(=O)c3ccccc3)CC2)cc1	n	n	n	n
CC1=CC(=O)C=C(C)C1=NOC(=O)/C=C\c1ccccc1	13	n	n	n
COc1ccc2c(c1)[nH]c1c(Cl)ncnc12	12	n	n	n
